One experiment deals with Albumin (Bos taurus) (UniProt P02769). The experiment can be described thus: bovine serum albumin binders on microarray, profiling panel, artefact control for SMM control protein annotation, biochemical, small-molecule microarray, Alexa647 label, 635/667 nm fluorescence (AID 1118).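 Further: score merges 667 nm emission intensity and signal-to-noise per printed compound spot.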 Conditions: BSA-A647 binding, fluorescence 635 nm, higher = more signal.
Experiment [1] in a line: small-molecule microarray binders of probe aXIP, primary screen, biochemical, NeuroSMM set, 635/667 nm fluorescence (AID 1119).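 Further: probe is the protein aXip251-270 applied at 1 µg/mL to compound-printed slides; binding of probe to printed compounds measured as 667 nm fluorescence plus signal to noise.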 As to conditions: higher = more signal, called active from +8 up or from −8 down.
Experiment [2] in a line: small-molecule binders of probe aNOTCH3, primary screen, biochemical, small-molecule microarray, 635/667 nm fluorescence (AID 1120).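 Further: probe is a biotin-tagged antibody raised against NOTCH3 rather than NOTCH3 protein; score merges spot fluorescence near 667 nm with spot signal to noise.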 Conditions: higher = more signal.
Experiment [3] can be described thus: small-molecule binders of probe aNOTCH2, primary screen, biochemical, small-molecule microarray, 635/667 nm fluorescence (AID 1121).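 Further: score merges feature fluorescence read at 667 nm with its signal to noise.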 Conditions: higher = more signal.
The target of experiment [4] is Carbonic anhydrase 2 (Homo sapiens) (UniProt P00918). As to the kind of experiment: CAII small-molecule binders, profiling panel, biochemical, small-molecule microarray, Alexa647-labelled CAII (AID 1122). As to conditions: CAII-A647 binding fluorescence, higher = more signal.
Experiment [5] in a line: COS7 lysate on small-molecule microarray, probe aHis, 635 nm (AID 1123).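 Further: z-score combines 667nm fluorescence intensity with signal-to-noise per printed compound spot.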 Conditions: COS7 cell lysate, fluorescence, higher = more signal.
Experiment [6] is described as follows: compound binding in COS7 lysate, probe aLAP1, primary screen, cell lysate, small-molecule microarray (AID 1124).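 Further: lysate comes from COS7 cells expressing LAP1 and is applied at 0.3 µg/mL; score merges spot fluorescence near 667 nm with signal-to-noise over triplicate slides.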 Conditions: probe aLAP1, fluorescence, higher = more signal.
The next experiment deals with Sam68 (KHDRBS1). As to the kind of experiment: Sam68 small-molecule binders, primary screen, biochemical, small-molecule microarray, 635 nm fluorescence (AID 1125).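 Further: score merges 667 nm channel intensity with signal to noise over triplicate slides.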 As to conditions: small-molecule microarray binding, higher = more signal.
The test system of experiment [7] is Chordin-like protein 2 (CHRDL2). The experiment can be described thus: CHRDL2 small-molecule binders, primary screen, biochemical, small-molecule microarray, 635 nm fluorescence (AID 1126).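 Further: printed compound slides probed with Chrdl2 protein at 4 µg/mL for 1 h at 4 C; score merges 667 nm emission intensity with signal to noise over three replicate slides.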 As to conditions: small-molecule microarray binding, fluorescence 635 nm; higher = more signal.
In experiment [8] the target is Concanavalin-A (Canavalia ensiformis) (UniProt P02866). The experiment can be described thus: ConA small-molecule binders, primary screen, artefact control for SMM control protein annotation, biochemical, small-molecule microarray, Alexa647 label, 635 nm (AID 1127).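 Further: z combines 667 nm emission intensity with signal-to-noise across three replicate slides.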 As to conditions: ConA-A647 binding fluorescence, higher = more signal.
Experiment [9] is described as follows: anti-His antibody binders, primary screen, artefact control for SMM control protein annotation, biochemical, small-molecule microarray, 635 nm fluorescence (AID 1128).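 Further: score merges feature fluorescence with signal-to-noise for each printed compound spot.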 As to conditions: anti-His Alexa647 antibody binding, higher = more signal.
Experiment [10] has as its system Human papillomavirus type 1a E7 protein (residues 1-88). The experiment can be described thus: HPV1a E7 small-molecule binders, primary screen, biochemical, small-molecule microarray, residues 1-88, 635 nm (AID 1129). Conditions: small-molecule microarray binding, fluorescence 635 nm; higher = more signal.
The target of experiment [11] is Focal adhesion kinase 1 (Homo sapiens) (UniProt Q05397). As to the kind of experiment: small-molecule microarray binders of FAK, primary screen, biochemical, 635/667 nm fluorescence, BSA, DTT (AID 1130).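 Further: composite of spot emission at 667 nm and signal to noise over triplicate slides.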 Conditions: PTK2 binding, 635 nm fluorescence, higher = more signal.
Experiment [12] deals with Fibrinogen (Alexa647-labelled). The experiment can be described thus: fibrinogen binders on compound microarrays, profiling panel, artefact control for SMM control-protein annotation, biochemical, small-molecule microarray, 635/667 nm fluorescence (AID 1131).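 Further: z-score merges 667 nm fluorescence with per-spot signal-to-noise over triplicate slides.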 Conditions: fibrinogen-A647 binding fluorescence, higher = more signal.
Experiment [13] addresses Follistatin (Homo sapiens) (UniProt P19883). The experiment can be described thus: follistatin binders on small-molecule microarrays, primary screen, biochemical, small-molecule microarray, 635/667 nm fluorescence (AID 1132). Conditions: FST binding, 635 nm fluorescence, higher = more signal.
The target in experiment [14] is Fibroblast growth factor 2 (Homo sapiens) (UniProt P09038). The experiment can be described thus: FGF2 binders on small-molecule microarrays, primary screen, biochemical, small-molecule microarray, 635/667 nm fluorescence (AID 1133). Conditions: small-molecule microarray binding, FGF2, fluorescence 635/667; higher = more signal.
Experiment [15] can be described thus: mitochondrial membrane potential change in A549 cells, profiling panel, cell-based, JC-1 fluorescence, basal, 24 h, 100 nL (AID 1138).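 Further: A549 lung adenocarcinoma cells under basal conditions with no added stimulus; test concentration not given here.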 As to conditions: higher = more signal.
The next experiment deals with Lefty1. The experiment can be described thus: Lefty1 binders on small-molecule microarrays, primary screen, biochemical, small-molecule microarray, 635/667 nm fluorescence (AID 1139). Conditions: small-molecule microarray binding, fluorescence 635/667; higher = more signal.
Experiment [16] relates to wheat germ agglutinin (Triticum aestivum), Alexa647-labelled. The experiment can be described thus: wheat germ agglutinin binders on compound microarrays, profiling panel, artefact control for SMM control-protein annotation, biochemical, small-molecule microarray, 635/667 nm fluorescence (AID 1140).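 Further: score merges 667 nm feature emission with signal to noise over triplicate slides.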 Conditions: WGA-A647 binding, 635 nm fluorescence, higher = more signal.
Experiment [17] has as its target Luciferin 4-monooxygenase (Photinus pyralis) (UniProt P08659). As to the kind of experiment: firefly luciferase enzyme inhibitors, primary screen, biochemical, luminescence, purified enzyme, 2006 set (AID 1141).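 Further: cell-free assay with purified firefly luciferase at 100 ng per well in PBS; test concentration not given here.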 As to conditions: SteadyGlo luminescence, 30 min, higher = more signal, called active from +8 up or from −8 down.

The structures appear in SMILES notation. The source made the active and inactive calls.

Concanavalin-A (Canavalia ensiformis), sequence (P02866 whole entry, looked up): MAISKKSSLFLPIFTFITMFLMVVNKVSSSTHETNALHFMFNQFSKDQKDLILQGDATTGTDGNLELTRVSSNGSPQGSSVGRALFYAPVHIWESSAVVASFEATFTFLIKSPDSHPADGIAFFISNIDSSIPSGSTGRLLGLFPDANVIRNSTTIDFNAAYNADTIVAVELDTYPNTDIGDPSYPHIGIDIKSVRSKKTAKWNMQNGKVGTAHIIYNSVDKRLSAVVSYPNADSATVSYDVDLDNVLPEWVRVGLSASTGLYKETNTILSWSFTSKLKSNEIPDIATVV
Focal adhesion kinase 1 (Homo sapiens), sequence (Q05397 whole entry, looked up): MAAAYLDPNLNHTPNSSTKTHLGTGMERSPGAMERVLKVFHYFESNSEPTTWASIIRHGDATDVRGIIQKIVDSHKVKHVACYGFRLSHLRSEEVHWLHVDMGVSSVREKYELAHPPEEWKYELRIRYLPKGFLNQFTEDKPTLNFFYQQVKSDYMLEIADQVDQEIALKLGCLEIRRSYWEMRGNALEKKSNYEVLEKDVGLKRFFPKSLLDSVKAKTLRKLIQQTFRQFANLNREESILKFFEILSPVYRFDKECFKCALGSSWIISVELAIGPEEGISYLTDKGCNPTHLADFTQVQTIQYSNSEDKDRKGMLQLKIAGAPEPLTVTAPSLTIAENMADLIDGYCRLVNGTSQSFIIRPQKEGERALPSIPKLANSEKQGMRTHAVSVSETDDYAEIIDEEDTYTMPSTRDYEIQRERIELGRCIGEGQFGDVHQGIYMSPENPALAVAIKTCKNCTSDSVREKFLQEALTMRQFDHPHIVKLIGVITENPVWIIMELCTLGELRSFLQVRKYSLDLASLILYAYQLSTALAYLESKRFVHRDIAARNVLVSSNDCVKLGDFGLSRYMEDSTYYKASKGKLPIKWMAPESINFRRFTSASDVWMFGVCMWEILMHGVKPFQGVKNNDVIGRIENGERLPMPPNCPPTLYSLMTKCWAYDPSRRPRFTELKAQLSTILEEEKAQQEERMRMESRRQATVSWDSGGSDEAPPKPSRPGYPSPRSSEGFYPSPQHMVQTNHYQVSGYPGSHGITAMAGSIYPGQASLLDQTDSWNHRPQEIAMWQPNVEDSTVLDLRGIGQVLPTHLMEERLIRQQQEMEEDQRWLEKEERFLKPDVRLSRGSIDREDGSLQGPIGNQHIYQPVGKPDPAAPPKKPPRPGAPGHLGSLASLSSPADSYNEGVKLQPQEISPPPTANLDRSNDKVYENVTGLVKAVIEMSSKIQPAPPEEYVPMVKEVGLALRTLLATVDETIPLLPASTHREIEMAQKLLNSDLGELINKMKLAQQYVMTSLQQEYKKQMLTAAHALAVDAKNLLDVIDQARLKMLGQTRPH
Albumin (Bos taurus), sequence (P02769 whole entry, looked up): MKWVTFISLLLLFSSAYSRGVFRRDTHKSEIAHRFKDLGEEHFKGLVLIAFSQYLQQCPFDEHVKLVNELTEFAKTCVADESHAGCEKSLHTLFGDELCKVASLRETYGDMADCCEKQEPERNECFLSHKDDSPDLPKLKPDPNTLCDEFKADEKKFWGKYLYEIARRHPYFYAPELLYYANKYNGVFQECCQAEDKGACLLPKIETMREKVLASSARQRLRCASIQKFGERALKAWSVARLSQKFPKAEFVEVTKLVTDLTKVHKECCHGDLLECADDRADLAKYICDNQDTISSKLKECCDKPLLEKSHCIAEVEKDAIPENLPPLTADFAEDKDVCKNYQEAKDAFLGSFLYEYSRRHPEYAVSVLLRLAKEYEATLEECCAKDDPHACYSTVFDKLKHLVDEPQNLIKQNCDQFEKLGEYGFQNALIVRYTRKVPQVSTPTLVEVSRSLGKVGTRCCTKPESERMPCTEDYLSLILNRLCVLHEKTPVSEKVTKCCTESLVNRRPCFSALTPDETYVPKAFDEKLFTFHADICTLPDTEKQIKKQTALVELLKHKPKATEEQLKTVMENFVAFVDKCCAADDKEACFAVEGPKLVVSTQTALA
Follistatin (Homo sapiens), sequence (P19883 whole entry, looked up): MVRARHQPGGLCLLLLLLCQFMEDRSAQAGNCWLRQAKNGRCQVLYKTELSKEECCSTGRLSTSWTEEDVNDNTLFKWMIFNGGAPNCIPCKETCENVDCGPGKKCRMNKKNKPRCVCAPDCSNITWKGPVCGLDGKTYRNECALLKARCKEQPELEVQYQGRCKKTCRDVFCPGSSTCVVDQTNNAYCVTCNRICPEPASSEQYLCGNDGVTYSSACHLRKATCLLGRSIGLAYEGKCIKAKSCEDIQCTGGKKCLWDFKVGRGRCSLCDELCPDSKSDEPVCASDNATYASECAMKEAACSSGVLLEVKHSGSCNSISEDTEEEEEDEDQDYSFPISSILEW
Luciferin 4-monooxygenase (Photinus pyralis), sequence (P08659 whole entry, looked up): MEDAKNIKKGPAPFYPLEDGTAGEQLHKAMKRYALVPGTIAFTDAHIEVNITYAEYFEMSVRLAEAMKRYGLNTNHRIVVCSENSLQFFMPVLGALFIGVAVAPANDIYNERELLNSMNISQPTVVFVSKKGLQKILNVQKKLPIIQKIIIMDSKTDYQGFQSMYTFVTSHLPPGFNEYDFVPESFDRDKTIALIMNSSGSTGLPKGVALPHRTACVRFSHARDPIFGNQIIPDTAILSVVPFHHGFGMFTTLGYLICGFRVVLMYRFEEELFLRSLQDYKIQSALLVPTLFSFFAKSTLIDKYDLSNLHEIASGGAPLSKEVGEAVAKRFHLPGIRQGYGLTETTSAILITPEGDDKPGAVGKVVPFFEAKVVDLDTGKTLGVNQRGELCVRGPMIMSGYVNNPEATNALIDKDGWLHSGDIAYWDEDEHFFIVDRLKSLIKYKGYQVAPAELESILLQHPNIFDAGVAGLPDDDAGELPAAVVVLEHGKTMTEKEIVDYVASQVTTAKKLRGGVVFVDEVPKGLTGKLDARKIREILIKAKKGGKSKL
Fibroblast growth factor 2 (Homo sapiens), sequence (P09038 whole entry, looked up): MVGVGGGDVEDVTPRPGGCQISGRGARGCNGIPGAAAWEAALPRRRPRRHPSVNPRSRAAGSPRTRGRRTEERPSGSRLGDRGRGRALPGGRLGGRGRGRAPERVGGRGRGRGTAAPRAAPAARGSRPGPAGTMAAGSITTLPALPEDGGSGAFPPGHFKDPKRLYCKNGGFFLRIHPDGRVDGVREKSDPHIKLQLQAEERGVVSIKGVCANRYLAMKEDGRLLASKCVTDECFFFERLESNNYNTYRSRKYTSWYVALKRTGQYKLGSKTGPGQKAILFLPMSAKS

In the case of `O=C1O[C@H](c2ccccc2)[C@H](c2ccccc2)N2[C@H]1[C@@H](C(=O)O)[C@]1(C(=O)Nc3ccc(C#CC4=CCCCC4)cc31)[C@H]2c1ccc(O)cc1`, the composite z-score is 0.562 with Albumin (Bos taurus); 0.0445 in experiment [2]; -0.105 in [3]; 0.627 in experiment [4]; 1.51 in experiment [5]; 0.384 in experiment [6]. Also, the composite z-score with Sam68 (KHDRBS1) is 0.712; in [7], 0.285; in experiment [8] it was 0.997; in experiment [9] it was 0.687; in experiment [10], 0.394; in [11], 0.0304. For the same compound, the composite z-score was 0.987 in experiment [12]; 1.35 in [13]; 0.392 in experiment [14]; 0.841 with Lefty1; 0.362 in [16]. The composite Z-score in [1] was 0.235 (inactive). Also, the values for the z-score in [15] and in [17] were -2.35 and -2.89 (inactive), respectively.

For `OCCCC1=CC(c2ccc(CN3CCCC3)cc2)N(Cc2sc3ccccc3c2Cl)CC1` (stereo not given), the composite z-score in the experiment with Albumin (Bos taurus) is -0.38; in experiment [2], 0.191; in experiment [3], -0.0293; in experiment [4], 0.483; in experiment [5], 0.504; in experiment [6], -0.456. Also, the composite z-score was 0.982 in the experiment on Sam68 (KHDRBS1); 0.608 in experiment [7]; 0.913 in experiment [8]; 2.68 in experiment [9]; 1.07 in [10]; 0.609 in experiment [11]. For the same compound, the composite z-score in experiment [12] was 0.311; in experiment [13], 1.19; in [14], 1.38; with Lefty1 it was 0.649; in experiment [16] it was 0.483. In addition, the composite Z-score in [1] is -0.404 (inactive). The z-score in experiment [15] is 2.11; in [17], -1.01 (inactive).

Regarding `COCCCNC(=O)[C@@]1(Cc2ccccc2N=[N+]=[N-])N=C(c2ccc(OCCCO)cc2)O[C@H]1c1ccccc1`, the composite z-score with Albumin (Bos taurus) worked out at 0.533; in [2], 0.0749; in experiment [3], 0.0202; in experiment [4], 0.35; in experiment [5], 1.99; in experiment [6], 1.25. For the same compound, the composite z-score with Sam68 (KHDRBS1) is 1.04; in experiment [7], 0.099; in experiment [8], 0.79; in [9], 2.18; in experiment [10], 1.21; in [11], 0.854. The composite z-score in experiment [12] stood at 0.776; in experiment [13], 1.46; in experiment [14], 1.03; in the experiment on Lefty1, 0.256; in experiment [16], 0.759. Further, the composite Z-score in experiment [1] was 0.93 (inactive). Further, the z-score was 0.624 in experiment [15] and -0.97 (inactive) in [17].

Consider `CC(C)C[C@@H]1NC(=O)[C@@H]2C[C@H](C(=O)NCCCCCN)[C@H](c3ccc(O)cc3)N2C1=O`, for which the composite z-score with Albumin (Bos taurus) is 0.85; in experiment [2], -0.169; in [3] it was -0.102; in experiment [4], 0.577; in experiment [5], 1.48; in [6], 0.17. Moreover, the composite z-score in the experiment on Sam68 (KHDRBS1) worked out at 1.33; in experiment [7], 0.25; in [8], 1.17; in [9], 0.854; in experiment [10] it was 1.15; in experiment [11], 0.269. In addition, the composite z-score is 0.761 in [12]; 1.43 in [13]; 1.66 in experiment [14]; 1.3 in the experiment with Lefty1; 0.899 in experiment [16]. Further, the composite Z-score in experiment [1] is -0.285 (inactive). Moreover, the z-score in experiment [15] is -0.188; in experiment [17], -0.348 (inactive).

For `COC(=O)[C@@]1(Cc2ccc(F)cc2)[C@H]2c3cc(C(=O)N4CCCC4)n(CCc4ccc(O)c(O)c4)c3C[C@H]2CN1C(=O)c1ccccc1`, the composite z-score is 0.601 with Albumin (Bos taurus); 1.26 in [2]; 0.89 in [3]; 0.83 in experiment [4]; 1.83 in experiment [5]; 0.543 in experiment [6]. Moreover, the composite z-score in the experiment with Sam68 (KHDRBS1) was -1.03; in experiment [7], -0.113; in [8] it was -0.697; in experiment [9], -0.371; in [10] it was -0.253; in experiment [11] it was 0.842. Also, the composite z-score is -2.54 in experiment [12]; -0.411 in experiment [13]; -0.751 in experiment [14]; -0.49 in the experiment with Lefty1; -0.312 in [16]. Moreover, the composite Z-score in [1] is 0.41 (inactive). For the same compound, the z-score is -0.692 in experiment [15] and -7.51 (inactive) in [17].
